A selection follows.
aSyn 5UTR act: Activators working through SNCA 5'UTR binding (MLPCN); alpha-synuclein 5'UTR reporter, activators screen; activity score, % (tested at 7.5 µM), hits read low; 300,000 tested, 7.1% active; in the data active means activity score below about -60%
Starred values were filed as active, the others as inactive.

SMILES | aSyn 5UTR act
CN(C)c1ccc(CCc2ccc(N)cc2)cc1 | 84
COc1ccc(Cn2c(C3CC3)nc3ccc(NC(=O)C4CC4)cc3c2=O)cc1 | -280*
CCOC(=O)C(NC(=O)Nc1ncccn1)(Oc1ccccc1)C(F)(F)F (stereo unspecified) | -83*
O=C(/C=C/c1c(F)cccc1Cl)N1CCc2ccccc2C1 | -85*
Cc1ccc(NC(=O)c2cc(N(C)C)ccc2[P+](=O)O)cc1 | -154*
Cc1occc1C(=O)N=Nc1c(O)n(C)c2ccccc12 | -247*
CC(=O)c1ccc2c(c1)C1C=CCC1C(c1ccncc1)N2 (stereo unspecified) | -77*
N/C(=N\OC(=O)c1cccc(F)c1)c1ccccc1 | -331*
CCOC(=O)Nc1ccc(Oc2ccccc2)cc1 | -96*
NC(=O)c1c(NC(=O)c2ccccc2)sc2c1CCC2 | -122*
O=C1N=C(N2CCCCC2)SC1=C1CCCCC1 | -89*
CC(=O)Oc1ccc(C(=O)Cc2ccc3ccccc3n2)c(O)c1C | -143*
Cc1cc(/C=C2\SC(=S)NC2=O)c(C)n1-c1ccc(O)cc1 | -68*
Cc1ccc(NC(=O)c2cncc(Br)c2)c(O)c1 | -196*
CCc1nc(C)c(C(=O)N2CCCC(C(=O)Nc3cccc(-c4cccc(C)c4)c3)C2)o1 (stereo unspecified) | -77*
CC(=O)c1ccc(N(C(=O)Cc2c[nH]c3ccccc23)C(C(=O)NC2CCCCC2)c2cccs2)cc1 (stereo unspecified) | -84*
CCCN1CCN(C(=O)c2cc(COc3ccc(F)c(F)c3)on2)CC1 | -74*
CCC(C)Nc1nc(N)c([N+](=O)[O-])c(Nc2cc(OC)ccc2OC)n1 (stereo unspecified) | 97
CCOc1cccc(OCCOc2ccccc2[N+](=O)[O-])c1 | -110*
COc1ccc(/C=N\NC(=O)c2c(C)nc3ccc(Br)cn23)cc1 | 51
O=c1[nH]c(N/N=C/c2ccccc2)nc2ccccc12 | -212*
Cc1ccc(N(CC(=O)Nc2ccc(-c3nc4ccc(C)cc4s3)cc2)S(C)(=O)=O)cc1 | -203*
Cc1ccsc1/C=N/Nc1cccc(C(=O)O)c1 | 105
COc1ccc(C(=O)Nc2cc3c4c(c2)CC(=O)N4CCC3)c(OC)c1 | -90*
Cc1ccc(-n2ncc(Cl)c2C(=O)NC2CC2)cc1 | -153*
SMILES | aSyn 5UTR act
O=C(N/N=C/c1cc2c(cc1Br)OCO2)c1ccccn1 | -186*
CN(C)S(=O)(=O)c1ccc(NC(=O)c2ccccn2)cc1 | -79*
O=C(c1cc([N+](=O)[O-])ccc1N1CCOCC1)N1CCN(c2ccccc2)CC1 | 91
C=CCNC(=O)c1cc(-c2ccc(Br)cc2)on1 | -101*
O=C1NC(c2ccc(Br)cc2)=N/C1=C/c1ccco1 | -149*
Cc1ccc(/C=C2\SC(=S)N(CCCC(=O)Nc3ccccc3C(=O)O)C2=O)cc1 | 68
Cc1nc(NC(=O)c2ccco2)sc1-c1csc(Nc2ccc(Cl)cc2)n1 | -70*
COC(=O)CCC(=O)Nc1nc(-c2ccccc2)cs1 | -65*
Cc1cc(N2CCOCC2)nc2ccc(NC(=O)CCC(=O)N3CCN(c4ccccc4)CC3)cc12 | -87*
COc1ccc(/C=N/Nc2nc3ccccc3[nH]2)c(OC)c1OC | -109*
CC(=O)c1ccc(NC(=O)c2cnn3ccccc23)cc1 | 79
CCC(=O)Nc1ccc(NC(=O)c2ccccn2)cn1 | -88*
CCc1ccc(/C=N/N2CCN(c3ccccn3)CC2)cc1 | -108*
O=[N+]([O-])c1ccc(O)c(C=Nc2ccc3c(c2)OCCO3)c1 | -62*
CCN(CC)S(=O)(=O)c1cccc(-c2cn3cc(C)ccc3n2)c1 | -78*
CCSc1nc2c(cnn2-c2ccccc2)c(=O)n1N | -105*
CCOc1cccc2cc(-c3csc(NC(=O)CCC(=O)NCCCN4CCC(C)CC4)n3)c(=O)oc12 | -76*
O=[N+]([O-])c1ccc(N/N=C/c2cccs2)nc1 | -187*
O=C(Nc1ccc(F)c(Cl)c1)N1CCCCCC1 | -75*
Fc1ccccc1N=C1NN=C(c2ccccc2)CS1 | -199*
CCOc1ccc(C(=O)Nc2c(C(N)=O)oc3ccccc23)cc1 | -115*
Cc1nc2cc(NC(=O)CCS(=O)(=O)c3ccccc3)ccc2s1 | -172*
O=C(Nc1ccc(Cl)cc1)c1ccc2c(c1)OCO2 | -84*
Cc1nc2ccc(NC(=O)C3COc4ccccc4O3)cc2s1 (stereo unspecified) | -141*
CCCOc1ccc(C(=O)Nc2ccc(C)cc2[N+](=O)[O-])cc1 | -72*
SMILES | aSyn 5UTR act
COC(=O)c1ccc(N=Nc2ccccc2)cc1 | -132*
CC(C)N(Cc1cn[nH]c1-c1ccc(-c2ccccc2)cc1)Cc1nccn1C | -106*
CC(=O)Nc1cccc(-c2nc3ccccc3s2)c1 | -133*
O=C(Cc1ccc(S(=O)(=O)N2CCOCC2)s1)Nc1ccc(N2CCOCC2)cc1 | -99*
CCCNC1=C(N(C(C)=O)c2cccc(F)c2)C(=O)c2ccccc2C1=O | 92
Cc1ccc(NCC(=O)Nc2ccc(Br)cc2)cc1F | -77*
CC(=O)c1cccc(NC(=O)Nc2ccc3c(c2)CCC3)c1 | -91*
COc1ccc(NC(=O)C(=O)NCC(c2ccco2)N2CCc3ccccc32)cc1 (stereo unspecified) | 85
CCOc1cc(/C=C2/NC(=S)NC2=O)ccc1OCc1ccc([N+](=O)[O-])cc1 | 62
CN(C)c1ccc(C(=O)/C=C/c2ccc(Br)cc2)cc1 | -79*
Cn1c(SCc2ccc3c(c2)OCO3)nnc1-c1ccccc1 | -80*
CCc1ccc(NC(=S)N2CCCCCCC2)cc1 | -123*
Cn1cc(C(=O)Nc2ccc(Cl)c(Cl)c2)cn1 | -85*
COc1cc(/C=N/NC(=O)COc2ccc(C)cc2)ccc1OC(=O)c1cccs1 | -65*
COc1cc(SC)ccc1C(=O)Nc1ccc2c(c1)CCC2 | -119*
COC(=O)c1ccc2nc(-c3cccc(N)c3)cn2c1 | 61
C/C(=N\NC(=O)c1c(Cl)c(C)nn1C)c1cccc(NC(=O)COc2ccc(Cl)cc2)c1 | -100*
COC(=O)c1c(NC(=O)c2ccc(C)o2)sc2c1CCCCC2 | -184*
CN(C)/C=C/c1oc2ccc(O)cc2c1[N+](=O)[O-] | -86*
Cc1nc(NC(=O)c2ccc(Br)o2)ccc1Br | -151*
CCOC(=O)CNC(=O)c1ccc(OCC(F)(F)F)cc1 | -76*
O=C(NC1CCOC1)c1cc(COc2cccc(C(F)(F)F)c2)on1 (stereo unspecified) | -67*
CC1CCN(Cc2c(C(=O)N/N=C/c3ccc(C(C)(C)C)cc3)nnn2-c2nonc2N)CC1 | 64
Cc1cccc(-n2c(N)c(C(=O)NCCN3CCOCC3)c3nc4ccccc4nc32)c1 | -83*
Cc1sc(NC(=O)c2cccs2)c(C(N)=O)c1C | -255*
SMILES | aSyn 5UTR act
Nc1ccccc1C(=O)N=Nc1[nH]c(N)c2ccccc12 | -101*
O=C(CSc1nc2ccccc2s1)N1CCCCC1 | -110*
O=C(COC(=O)c1cccc(O)c1)c1ccccc1 | -69*
O=C(NCc1cccs1)c1csc2ccccc12 | -62*
Oc1ccc(Cl)cc1N=Nc1ccccc1 | -70*
Cc1c(C(=O)Nc2cnccn2)oc2ccccc12 | -107*
S=C(NCc1ccccn1)Nc1ccc(Cl)cc1Cl | -130*
O=C(Nc1nc(-c2ccc(Cl)cc2)cs1)C1=COCCO1 | -109*
C(=N\Nc1nc2ccccc2[nH]1)/c1c[nH]c2ccccc12 | -224*
CC1CCC2(CC1)NC(=O)N(NC(=O)CCl)C2=O (stereo unspecified) | -77*

Screening results: PubChem BioAssay, Broad Institute
